The target in test [1] is Cytochrome P450 2D6 (Homo sapiens) (UniProt P10635). Nature of the test: Cytochrome P450 Family 2 Subfamily D Member 6 (CYP2D6) small molecule antagonists: luciferase reporter qHTS assay (AID 1671196). Also: nearly all actives have a fitted effect of over 50% in size. Also: potency is read from the fitted curve at half-maximal effect. In a few lines:
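Luminogenic proluciferin substrate, CYP2D6 enzyme; 10 min RT preincubation with compound, NADPH regeneration system added, 1 h RT. Stop/detection reagent, 20 min RT, luminescence read (RLU). Signal proportional to CYP activity.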

Test [2] addresses Cytochrome P450 2C9 (Homo sapiens) (UniProt P11712). The test can be described thus: Cytochrome P450 Family 2 Subfamily C Member 9 (CYP2C9) small molecule antagonists: luciferase reporter qHTS assay (AID 1671198). Also: nearly all actives have a fitted effect of over 50% in size. Also: potency is read from the fitted curve at half-maximal effect. In a few lines:
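P450-Glo proluciferin substrate with CYP2C9 enzyme; 10 min RT preincubation, then NADPH regeneration 1 h at 37C; luciferin detection reagent 20 min RT, luminescence in relative luminescence units.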
(In general: In a reporter assay the amount or activity of a reporter protein is the signal.)

Test [3] deals with Cytochrome P450 1A2 (Homo sapiens) (UniProt P05177). The test can be described thus: Cytochrome P450 Family 1 Subfamily A Member 2 (CYP1A2) small molecule antagonists: luciferase reporter qHTS assay (AID 1671199). Also: nearly all actives have a fitted effect of over 50% in size. Also: potency is read from the fitted curve at half-maximal effect. In a few lines:
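Luminescence readout (relative luminescence units) after luciferin detection reagent, 20 min RT. Preceded by 1 h room-temperature CYP1A2 reaction with NADPH regeneration solution following 10 min compound preincubation with enzyme and proluciferin substrate. Furafylline positive control.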

Test [4] deals with Voltage-gated inwardly rectifying potassium channel KCNH2 (Homo sapiens) (UniProt Q12809). The test can be described thus: Human Ether-a-go-go-Related Gene (hERG) channel small molecule antagonists: fluorescence cell-based qHTS assay (AID 1671200).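 Also: hERG-expressing U2OS cells given a thallium stimulus after FluxOR II dye loading; series mostly up to about 77 µM; nearly all actives have a fitted effect of over 50% in size.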 In a few lines:
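Channel function was assessed by thallium flux. Cells seeded the previous day and kept at 37 C took up FluxOR II dye over 1 h in the dark at room temperature, then sat another 10 min before stimulation.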
For orientation: Block of hERG is tested as a sign of cardiac risk.

Test [5] addresses Cytochrome P450 3A4 (Homo sapiens) (UniProt P08684). The test can be described thus: Cytochrome P450 Family 3 Subfamily A Member 4 (CYP3A4) small molecule antagonists: luciferase reporter qHTS assay (AID 1671201). Also: nearly all actives have a fitted effect of over 50% in size. Also: potency is read from the fitted curve at half-maximal effect. In a few lines:
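Compounds in DMSO were pin-transferred onto CYP3A4 enzyme-substrate mix and held 10 min at room temperature. NADPH regenerating solution started the reaction for 1 h; luciferin detection reagent stopped it, and luminescence was read after 20 min.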

In test [6] the target is Cytochrome P450 2C19 (Homo sapiens) (UniProt P33261). The test can be described thus: Cytochrome P450 Family 2 Subfamily C Member 19 (CYP2C19) small molecule antagonists: luciferase reporter qHTS assay (AID 1671197). Also: nearly all actives have a fitted effect of over 65% in size. Also: potency is read from the fitted curve at half-maximal effect. The method, boiled down:
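CYP2C19 P450-Glo, 1536-well qHTS. Cpd + enzyme/proluciferin substrate 10 min RT; + NADPH regen, 37C 1 h; stop with luciferin detection reagent, 20 min RT, luminescence (RLU). Pos ctrl ketoconazole.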

Test [7] concerns the target Acetylcholinesterase (Homo sapiens) (UniProt P22303). Nature of the test: Acetylcholinesterase (AChE) small molecule antagonists: colormetric cell-based qHTS assay (AID 1347395; calls by dose curve; also: nearly all actives have a fitted effect of over 30% in size; also: potency is read from the fitted curve at half-maximal effect). The method, boiled down:
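Colorimetric read-out: DTNB detects thiocholine released when cellular AChE in SH-SY5Y cells hydrolyses acetylthiocholine. Cells attached overnight, received compound for 30 min at 37 C, then substrate mix for 90 min at 37 C.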

Test [8] has the same target. The test can be described thus: Acetylcholinesterase (AChE) small molecule antagonists: enzyme-based qHTS assay (AID 1347397; calls by dose curve; also: nearly all actives have a fitted effect of over 55% in size; also: potency is read from the fitted curve at half-maximal effect). The settings on record: Potency: AChE enzyme activity inhibition. In a few lines:
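Colorimetric DTNB read-out of thiocholine released from acetylthiocholine by recombinant human AChE (50 mU/mL as dispensed). Compounds were preincubated 30 min at RT before substrate/DTNB addition, with a 10 min RT reaction.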
On the technique in general: qHTS replaces the single test concentration by a dilution series.

Test [9] shares this target. The test can be described thus: Acetylcholinesterase (AChE) small molecule antagonists: fluorescence cell-based qHTS assay (AID 1347398; calls by dose curve; also: nearly all actives have a fitted effect of over 50% in size; also: potency is read from the fitted curve at half-maximal effect). The note with it: Potency: AChE activity. The method, boiled down: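 SH-SY5Y, 2,000 cells/well, attached overnight; cmpd 30 min 37 C; acetylthiocholine/Thiolite Green cocktail 40 min RT; fluorescence Ex/Em 490/520 nm.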
The target is the same in test [10]. Nature of the test: Acetylcholinesterase (AChE) small molecule antagonists: enzyme-based qHTS assay with human liver microsomes (AID 1347399; calls by dose curve; also: nearly all actives have a fitted effect of over 60% in size; also: potency is read from the fitted curve at half-maximal effect). The settings on record: Potency: qHTS inhibition. The method, boiled down:
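Recombinant human AChE (50 mU/mL in the enzyme mix) and human liver microsomes (0.25 mg/mL final) were preincubated with compound and NADPH (0.25 mg/mL final) for 30 min at 37 C. Acetylthiocholine/DTNB was then added; thiocholine was read colorimetrically after 10 min at room temperature.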

Structures are written as SMILES. Values joined by “and” are separate entries in the source; they are usually repeats but may differ in a detail not shown here. Identical values can stand only once. Records with an inconclusive call do not appear. Some compounds were tested as several samples or in several runs, with calls that do not always agree. Active and inactive are the calls of the source. Unless noted, calls follow the shape of the dose curve; as a rule, active = well fitted curve in the direction sought with a large enough effect in the repeat runs; inconclusive = weak or mixed curves; inactive = no such curve, though single readings can be large; an effect the other way counts as inactive or inconclusive.

Chain of Cytochrome P450 2C9 (Homo sapiens) (P11712 whole entry, looked up): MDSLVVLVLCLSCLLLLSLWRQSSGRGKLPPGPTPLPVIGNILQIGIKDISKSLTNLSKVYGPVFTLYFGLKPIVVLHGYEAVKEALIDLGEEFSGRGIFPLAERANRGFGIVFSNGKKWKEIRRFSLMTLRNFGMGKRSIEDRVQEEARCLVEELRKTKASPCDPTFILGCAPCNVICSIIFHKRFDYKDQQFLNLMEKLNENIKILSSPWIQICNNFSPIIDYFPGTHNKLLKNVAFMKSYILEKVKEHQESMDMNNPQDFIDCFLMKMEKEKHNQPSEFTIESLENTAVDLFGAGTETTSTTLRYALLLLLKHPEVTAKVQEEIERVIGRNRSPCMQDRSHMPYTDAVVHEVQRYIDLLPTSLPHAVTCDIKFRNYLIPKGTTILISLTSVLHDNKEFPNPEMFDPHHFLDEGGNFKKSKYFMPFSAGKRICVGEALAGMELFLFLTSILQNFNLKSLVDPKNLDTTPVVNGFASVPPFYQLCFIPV
Chain of Acetylcholinesterase (Homo sapiens) (P22303 whole entry, looked up): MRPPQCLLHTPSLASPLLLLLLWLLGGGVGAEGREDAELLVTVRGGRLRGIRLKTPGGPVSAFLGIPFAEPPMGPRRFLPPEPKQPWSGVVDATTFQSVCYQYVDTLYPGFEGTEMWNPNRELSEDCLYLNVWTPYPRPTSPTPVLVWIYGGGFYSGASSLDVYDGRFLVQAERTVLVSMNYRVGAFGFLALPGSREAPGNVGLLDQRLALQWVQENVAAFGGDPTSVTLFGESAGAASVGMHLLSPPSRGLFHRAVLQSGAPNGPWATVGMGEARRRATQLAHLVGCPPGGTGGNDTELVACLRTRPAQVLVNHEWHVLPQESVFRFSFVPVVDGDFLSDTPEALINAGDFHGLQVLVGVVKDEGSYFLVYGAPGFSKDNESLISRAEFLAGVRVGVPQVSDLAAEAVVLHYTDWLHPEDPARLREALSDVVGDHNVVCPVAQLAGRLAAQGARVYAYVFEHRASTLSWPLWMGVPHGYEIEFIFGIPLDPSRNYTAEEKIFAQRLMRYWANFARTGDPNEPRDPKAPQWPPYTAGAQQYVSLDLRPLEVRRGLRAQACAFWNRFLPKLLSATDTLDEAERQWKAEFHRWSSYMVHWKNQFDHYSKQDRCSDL
Chain of Cytochrome P450 2D6 (Homo sapiens) (P10635 whole entry, looked up): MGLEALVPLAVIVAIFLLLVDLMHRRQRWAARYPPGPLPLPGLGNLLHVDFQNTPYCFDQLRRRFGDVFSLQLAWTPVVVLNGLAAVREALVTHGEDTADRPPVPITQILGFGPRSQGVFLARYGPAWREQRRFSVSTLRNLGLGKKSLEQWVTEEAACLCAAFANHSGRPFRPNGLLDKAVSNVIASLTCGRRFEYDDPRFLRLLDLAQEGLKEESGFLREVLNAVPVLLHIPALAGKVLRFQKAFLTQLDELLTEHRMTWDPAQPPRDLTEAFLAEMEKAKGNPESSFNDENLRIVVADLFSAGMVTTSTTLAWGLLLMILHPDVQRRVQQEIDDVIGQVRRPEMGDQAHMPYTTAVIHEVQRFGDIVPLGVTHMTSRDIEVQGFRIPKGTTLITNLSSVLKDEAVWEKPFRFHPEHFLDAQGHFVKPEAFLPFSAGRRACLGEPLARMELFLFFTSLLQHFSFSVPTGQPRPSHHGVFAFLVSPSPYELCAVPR
Chain of Cytochrome P450 2C19 (Homo sapiens) (P33261 whole entry, looked up): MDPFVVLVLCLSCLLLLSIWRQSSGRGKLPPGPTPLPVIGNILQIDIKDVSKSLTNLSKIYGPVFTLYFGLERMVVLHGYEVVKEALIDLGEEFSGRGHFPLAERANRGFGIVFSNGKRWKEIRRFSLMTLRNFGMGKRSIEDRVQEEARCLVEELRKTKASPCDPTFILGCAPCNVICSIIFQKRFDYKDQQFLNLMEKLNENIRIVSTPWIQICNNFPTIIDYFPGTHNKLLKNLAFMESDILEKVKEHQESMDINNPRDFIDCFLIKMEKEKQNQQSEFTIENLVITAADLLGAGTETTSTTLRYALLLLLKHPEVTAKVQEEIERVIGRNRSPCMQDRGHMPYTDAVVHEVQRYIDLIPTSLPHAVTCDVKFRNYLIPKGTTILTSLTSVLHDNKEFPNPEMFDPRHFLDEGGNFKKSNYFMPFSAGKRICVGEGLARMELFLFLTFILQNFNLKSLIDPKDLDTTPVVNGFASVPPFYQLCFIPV
Chain of Cytochrome P450 1A2 (Homo sapiens) (P05177 whole entry, looked up): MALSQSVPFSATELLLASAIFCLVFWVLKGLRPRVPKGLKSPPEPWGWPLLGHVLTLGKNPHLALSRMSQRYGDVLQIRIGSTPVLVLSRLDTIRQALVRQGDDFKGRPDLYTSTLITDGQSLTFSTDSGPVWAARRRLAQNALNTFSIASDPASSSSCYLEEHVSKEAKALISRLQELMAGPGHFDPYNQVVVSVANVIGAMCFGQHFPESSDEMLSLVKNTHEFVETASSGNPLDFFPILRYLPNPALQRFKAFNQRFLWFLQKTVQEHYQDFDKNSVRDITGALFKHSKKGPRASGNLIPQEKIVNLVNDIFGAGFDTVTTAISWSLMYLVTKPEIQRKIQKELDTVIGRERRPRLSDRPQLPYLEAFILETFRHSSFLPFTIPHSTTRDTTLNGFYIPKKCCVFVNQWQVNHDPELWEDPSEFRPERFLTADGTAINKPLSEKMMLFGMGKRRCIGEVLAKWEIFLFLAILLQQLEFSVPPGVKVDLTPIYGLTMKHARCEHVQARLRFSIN
Chain of Cytochrome P450 3A4 (Homo sapiens) (P08684 whole entry, looked up): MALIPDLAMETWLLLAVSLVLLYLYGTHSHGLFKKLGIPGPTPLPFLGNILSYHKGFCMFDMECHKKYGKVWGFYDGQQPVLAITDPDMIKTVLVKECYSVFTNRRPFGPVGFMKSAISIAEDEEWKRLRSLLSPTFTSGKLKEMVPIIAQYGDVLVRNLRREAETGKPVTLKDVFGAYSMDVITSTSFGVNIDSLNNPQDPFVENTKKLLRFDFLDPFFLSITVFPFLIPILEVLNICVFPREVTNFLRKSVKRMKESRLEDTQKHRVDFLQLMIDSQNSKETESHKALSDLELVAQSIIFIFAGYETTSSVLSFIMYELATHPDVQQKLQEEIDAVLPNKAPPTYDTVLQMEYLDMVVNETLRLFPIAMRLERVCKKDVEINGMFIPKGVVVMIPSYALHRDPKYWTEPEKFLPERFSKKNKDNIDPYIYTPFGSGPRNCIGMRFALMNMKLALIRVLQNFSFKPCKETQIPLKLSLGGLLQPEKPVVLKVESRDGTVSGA
Chain of Voltage-gated inwardly rectifying potassium channel KCNH2 (Homo sapiens) (Q12809 whole entry, looked up): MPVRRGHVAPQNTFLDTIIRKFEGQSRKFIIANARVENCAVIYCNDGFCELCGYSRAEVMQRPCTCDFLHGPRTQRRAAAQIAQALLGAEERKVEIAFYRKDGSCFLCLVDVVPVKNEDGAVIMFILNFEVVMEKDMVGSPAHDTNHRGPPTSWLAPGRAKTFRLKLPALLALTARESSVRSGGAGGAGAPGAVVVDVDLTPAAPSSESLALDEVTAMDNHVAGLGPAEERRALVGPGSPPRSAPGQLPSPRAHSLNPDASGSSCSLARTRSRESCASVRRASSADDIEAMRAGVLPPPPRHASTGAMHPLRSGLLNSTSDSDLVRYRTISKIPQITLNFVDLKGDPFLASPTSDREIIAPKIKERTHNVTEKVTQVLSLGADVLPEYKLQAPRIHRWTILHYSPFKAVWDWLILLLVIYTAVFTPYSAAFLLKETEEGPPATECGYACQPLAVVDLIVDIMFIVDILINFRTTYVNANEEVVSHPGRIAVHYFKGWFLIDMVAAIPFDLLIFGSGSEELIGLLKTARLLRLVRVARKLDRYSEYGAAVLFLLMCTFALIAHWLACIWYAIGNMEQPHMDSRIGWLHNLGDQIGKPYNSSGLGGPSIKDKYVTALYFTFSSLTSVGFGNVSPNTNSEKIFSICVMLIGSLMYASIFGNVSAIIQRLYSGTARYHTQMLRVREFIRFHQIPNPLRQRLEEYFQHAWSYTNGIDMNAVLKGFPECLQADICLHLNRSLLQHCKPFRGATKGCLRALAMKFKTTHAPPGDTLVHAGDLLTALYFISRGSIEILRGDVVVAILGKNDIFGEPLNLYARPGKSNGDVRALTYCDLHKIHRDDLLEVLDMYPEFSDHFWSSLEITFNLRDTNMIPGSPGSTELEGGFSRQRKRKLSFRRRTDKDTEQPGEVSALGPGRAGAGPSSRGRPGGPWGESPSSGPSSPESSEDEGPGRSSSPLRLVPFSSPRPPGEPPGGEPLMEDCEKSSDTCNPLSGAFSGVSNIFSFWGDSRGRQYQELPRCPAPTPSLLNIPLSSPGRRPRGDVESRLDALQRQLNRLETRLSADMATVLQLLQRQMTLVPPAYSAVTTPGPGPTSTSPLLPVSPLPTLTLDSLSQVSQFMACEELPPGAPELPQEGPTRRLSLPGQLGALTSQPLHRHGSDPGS

For `Cc1ccccc1N`, the Potency entry in [1] was “inactive and 40.7 µM (active)”; in test [2] it was 40.7 µM (active) and 79.6 µM (active) and 35.6 µM (active); in [3], “inactive and 36.3 µM (active) and 31.7 µM (active)”; in test [5], “inactive and 28.8 µM (active) and 28.3 µM (active)”. In [4], the Potency entry was “inactive”.

As to `CNC(=O)O/N=C/C(C)(C)S(C)(=O)=O`, the Potency entry in [1], in test [6], in test [2], in [3], in test [4] and in [5] was “inactive” in each case.

Regarding `O=[N+]([O-])c1ccc(Cl)c(Cl)c1`, the Potency result in test [7], in test [8], in test [9], in test [10], in test [1] and in test [4] was “inactive” each time. Also, in test [5], the Potency entry is “inactive”. The Potency in test [6] was 71.1 µM (active) and inactive; in [3] it was “inactive and 22.4 µM (active)”.

As for `Cl[C@H]1OCCO[C@@H]1Cl`, the Potency entry in test [7], in test [8], in test [9], in test [10], in test [2] and in test [3] was “inactive” each time. The Potency entry in test [4] and in test [5] was “inactive” throughout. Besides, the Potency in test [1] is 19.6 µM (active).

Consider `Nc1ncc([N+](=O)[O-])s1`, for which the Potency result in [7], in test [8], in test [9], in test [10], in test [1] and in test [4] was “inactive” in each case. For the same compound, the Potency entry in test [5] was “inactive”. Besides, the Potency in [6] is 71.6 µM (active) and 50.2 µM (active); in test [2] it was 63.3 µM (active).

Take `CCOP(=S)(OCC)Oc1ccc([N+](=O)[O-])cc1`: the Potency in test [7] was 64.1 µM (active) and 13.8 µM (active); in [8] it was 24.5 µM (active); in test [9], 71.9 µM (active) and 15.5 µM (active); in test [10], 905 nM (active) and 616 nM (active); in [6] it was 128 nM (active) and 109 nM (active); in test [2], 1.61 µM (active) and 976 nM (active). For the same compound, the Potency in test [3] was 1.02 µM (active) and 976 nM (active); in test [5], 2.27 µM (active) and 2.75 µM (active).

`CNc1cnn(-c2cccc(C(F)(F)F)c2)c(=O)c1Cl`: the Potency result in test [7], in test [8], in test [9], in test [10], in test [1] and in test [4] was “inactive” each time. The Potency in test [6] was 6.85 µM (active) and 31.7 µM (active); in test [3], 5.44 µM (active) and 10 µM (active); in test [5], 34.3 µM (active).

Regarding `OCCCCO`, the Potency result in test [4] was “inactive”.

`C=CC(=O)OCC(CC)CCCC` (stereo not drawn): the Potency entry in [4] was “inactive”.

As for `COc1nc(NC(C)C)nc(NC(C)C)n1`, the Potency entry in test [7], in test [8], in [9], in test [10], in test [1] and in test [2] was “inactive” in each case. In addition, the Potency entry in test [4] and in [5] was “inactive” each time. Besides, the Potency in [3] is 31.8 µM (active) and 28.3 µM (active).

`Nc1ccc(N)cc1`: the Potency in test [1] was 39.9 µM (active); in test [6], 34.7 µM (active) [middle of 4 runs]; in test [2] it was 11.3 µM (active) and 28.3 µM (active) and 8.71 µM (active). The Potency result in [4] was “inactive”.

On to `NNc1ccccc1`, for which the Potency in test [2] was 39.5 µM (active) and 39.8 µM (active) and 50.2 µM (active). Further, in [4], the Potency result is “inactive”.

In the case of `Oc1ccc(Cl)cc1`, in test [4], the Potency result was “inactive”.

On to `CSc1nnc(C(C)(C)C)c(=O)n1N`, for which the Potency result in [7], in [8], in [9], in test [10], in test [6] and in [2] was “inactive” throughout. Moreover, the Potency result in [4] and in [5] was “inactive” throughout. Further, in test [1], the Potency was 31.4 µM (active).

Take `Cc1cccc(N)c1C`: the Potency result in test [7], in [8], in test [9], in test [10] and in [4] was “inactive” throughout. The Potency in [1] is 71 µM (active); in [6], “inactive and 31.7 µM (active)”; in [3], 36.9 µM (active) and 20 µM (active); in [5], 36.9 µM (active).

Turning to `FC(F)(F)c1ccc(Cl)cc1`, the Potency entry in test [7], in test [8], in test [9], in test [10], in [1] and in test [6] was “inactive” each time. Also, the Potency result in test [2], in test [4] and in [5] was “inactive” throughout.

For `OCC(O)CCl` (stereo not drawn), the Potency result in test [7], in test [8], in [9], in [10], in [1] and in test [2] was “inactive” each time. Also, the Potency entry in test [4] and in test [5] was “inactive” each time. In addition, the Potency in [6] is 79.6 µM (active) and inactive.

Turning to `CNC(=O)Oc1cccc2ccccc12`, the Potency is 2.22 µM (active) and inactive in [7]; 3.56 µM (active) in [9]; “inactive and 89.4 µM (active)” in [10]; 39.6 µM (active) and inactive in test [1]; 35.3 µM (active) and 63.3 µM (active) and 17.4 µM (active) in test [6]; 28 µM (active) and inactive in test [2]. In addition, the Potency in [3] was 3.14 µM (active) and 8.94 µM (active). Also, the Potency result in test [4] and in test [5] was “inactive” throughout.

Source of the values: PubChem BioAssay (Tox21).
